From PubChem BioAssay
Compounds with a hit are over-represented: about 1.2% of the library has one in this group of screens.
HUVEC tox TNFa = HUVEC cytotoxicity counter-screen, TNF alpha stimulated. HUVEC TNFalpha-stimulated, Hoechst cell count, imaging. cell count reduction, % at 2 µM. 0.17% of 93,000 active;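 active = cell count reduction exceeding the screen mean by over 5 SD, scaled to untreated wells per plate, cut at about 78% in these data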;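 also: cells counted after 24 h of TNF alpha exposure following the 1 h pretreatment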
VCAM1 TNFa inh = reduces TNF alpha induced VCAM1 expression in HUVEC | inhibition, % at 2 µM | 0.48% of 95,000 active | HUVEC TNFa-induced VCAM-1 immunofluorescence, high-content imaging | AID 802;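 active = inhibition above the batch mean plus 3 SD, with images confirmed as a hit by eye, cut at about 37% in these data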
E-sel TNF inh = TNF alpha driven E-selectin expression inhibition. AID 1246. inhibition, % at 2 µM. HUVEC TNFa-induced E-selectin immunofluorescence, high content. 0.71% of 120,000 active;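 active = inhibition above the batch mean plus 3 SD, and confirmed as a hit on visual image review, cut at about 43% in these data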
F-actin modifier = alters cytoskeleton assembly in HUVEC cells. AID 836. inhibition, % at 2 µM. HUVEC TNFa F-actin phalloidin imaging, high content. 0.18% of 91,000 active;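 active = inhibition above the batch mean plus 3 SD and confirmed as a hit by visual image inspection, cut at about 30% in these data, passing the limit was not always enough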
Large screens that a line does not name were inactive.

CCOC(=O)c1ccc(-n2c(=S)sc3c(=O)[nH]c(C)nc32)cc1	VCAM1 TNFa inh 87
Cc1cc2nc(C)n(CCCNC(=O)Nc3cccc4ccccc34)c2cc1C	none
COC(=O)c1cc(S(=O)(=O)N2CCOCC2)c(N2CCOCC2)cc1N1CCOCC1	E-sel TNF inh 56 (no result: HUVEC tox TNFa, VCAM1 TNFa inh, F-actin modifier)
Cc1ccc(NC2OC(C(O)CO)C(O)C2O)cc1[N+](=O)[O-] (stereo unspecified)	E-sel TNF inh 64 (no result: F-actin modifier)
CC(=O)Nc1ccc(NC2(C)C(=O)c3ccccc3C2=O)cc1	HUVEC tox TNFa 87.6, VCAM1 TNFa inh 92.8 (no result: E-sel TNF inh)
CCNc1nc(Oc2ccc(C(=O)OC)cc2)nc(N(C)C)n1	HUVEC tox TNFa 79
CC(C)(O)C#Cc1ccc(C(=O)NCc2ccccc2F)cc1	none (no result: HUVEC tox TNFa, VCAM1 TNFa inh, F-actin modifier)
O=C(COC(=O)CCc1ccc(S(=O)(=O)N2CCOCC2)cc1)NC1CCCC1	E-sel TNF inh 63 (no result: HUVEC tox TNFa, VCAM1 TNFa inh, F-actin modifier)
O=C(Cc1ccc(-c2ccccc2)cc1)NC1CCCC1	none (no result: HUVEC tox TNFa, VCAM1 TNFa inh, F-actin modifier)
Cc1ccc(C)c(NC(=O)CSc2nnc([C@@H](N)Cc3ccccc3)o2)c1	E-sel TNF inh 62
COc1ccc(NC(=O)/C(Cl)=C(/Cl)S(=O)(=O)Cc2ccc(C)cc2)cn1	VCAM1 TNFa inh 51, E-sel TNF inh 72
CCOc1ccccc1NC(=O)CSc1nnc2ccc(-c3cccnc3)nn12	none (no result: HUVEC tox TNFa, VCAM1 TNFa inh, F-actin modifier)
Cc1ccc2nc(-c3ccc(NS(C)(=O)=O)cc3)cc(-c3ccccc3)c2c1	none (no result: HUVEC tox TNFa)
CCOC(=O)c1nnc(-c2ccc(C)cc2)nc1Oc1ccc(Cl)cc1Cl	E-sel TNF inh 63
CCOC(=O)CCNCc1ccc(F)cc1	none (no result: HUVEC tox TNFa, VCAM1 TNFa inh, F-actin modifier)
O=c1cc(CO)oc(CN2CCN(c3ccccc3)CC2)c1O	HUVEC tox TNFa 86.1
CCOC(=O)c1cccc(NC(=O)CSc2nnc(C3CCCCC3)n2C)c1	none
Cc1ccccc1OCC(=O)Nc1ccc2c(c1)COC2=O	F-actin modifier 36.1
O=C(CSc1ncn(-c2ccccc2)n1)Nc1ccc2c(c1)OCCO2	E-sel TNF inh 72 (no result: HUVEC tox TNFa, VCAM1 TNFa inh, F-actin modifier)
CSc1nc(-c2ccccc2)nn1C(=O)c1ccc(Cl)cc1	none
COc1ccc(S(=O)(=O)NCc2csc(-c3cccnc3)n2)cc1	E-sel TNF inh 70
CCCCCCCC(=O)Nc1ccc(S(=O)(=O)Nc2nccs2)cc1	none (no result: HUVEC tox TNFa, VCAM1 TNFa inh, F-actin modifier)
Cc1ccc(CNC(=O)c2sc3nc4c(c(C(F)(F)F)c3c2N)CCC4)cc1	none
CCOC(=O)c1cc2c(ccn2C)n1Cc1ccccc1C	F-actin modifier 63
S=C(Cc1cccnc1)N1CCOCC1	none (no result: HUVEC tox TNFa, VCAM1 TNFa inh, F-actin modifier)
C=CCn1c(=NC(=O)CC)n(C)c2ccccc21	none (no result: HUVEC tox TNFa, VCAM1 TNFa inh, F-actin modifier)
COc1ccc(CN2C(=O)c3ccccc3C2C(=O)NC2CCCCCC2)c(OC)c1 (stereo unspecified)	none (no result: HUVEC tox TNFa, VCAM1 TNFa inh, F-actin modifier)
Cc1cccnc1Nc1nc(-c2ccccn2)cs1	VCAM1 TNFa inh 94
Cc1ccccc1NC1=C/C(=N\S(=O)(=O)c2cccs2)c2ccccc2C1=O	VCAM1 TNFa inh 86, E-sel TNF inh 76
N#CC1=C(N)Oc2cc(Nc3ccccc3)ccc2C1c1ccncc1 (stereo unspecified)	E-sel TNF inh 54
CCOC(=O)CSc1nc2cc(OC)ccc2cc1C#N	E-sel TNF inh 100
O=C(O)CCc1ccc(-c2ccc(Br)cc2)o1	none (no result: E-sel TNF inh)
CCn1nc(C(=O)Nc2ccc(S(=O)(=O)Nc3nccs3)cc2)c2ccccc2c1=O	E-sel TNF inh 60.9
Cc1c(N=C/C=C2/N(C)c3ccccc3C2(C)C)c(=O)n(-c2ccccc2)n1C	none
Cc1ncc(N=Nc2ccc(F)cc2)c(-c2ccc(Cl)cc2)n1	none
Cc1ccc(C)c(NC(=S)NCCN(C2CCCCC2)C2CCCC2)c1	none (no result: HUVEC tox TNFa, VCAM1 TNFa inh, F-actin modifier)
COC(=O)[C@@]1(Cc2ccc(OC)cc2)[C@H]2c3cc(C(=O)N4CCCC4)n(CCc4c[nH]c5ccc(O)cc45)c3C[C@H]2CN1C(=O)c1ccccc1	none (no result: HUVEC tox TNFa, VCAM1 TNFa inh, F-actin modifier)
COc1ccc2cc(CCNC(=O)C(C)C)c(=O)[nH]c2c1	E-sel TNF inh 96 (no result: HUVEC tox TNFa, VCAM1 TNFa inh, F-actin modifier)
CC(C)CC(c1nnnn1Cc1ccc2c(c1)OCO2)N1CCC(C(N)=O)CC1 (stereo unspecified)	none (no result: HUVEC tox TNFa, VCAM1 TNFa inh, F-actin modifier)
C=COCCNC(=S)N1CCOCCOCCN(C(=S)NCCOC=C)CCOCCOCC1	none (no result: HUVEC tox TNFa, VCAM1 TNFa inh, F-actin modifier)
O=C(/C=C/c1ccc2c(c1)OCO2)Nc1nc2ccccc2s1	E-sel TNF inh 62 (no result: HUVEC tox TNFa, VCAM1 TNFa inh, F-actin modifier)
COc1ccc(C(=O)NNC(=O)CSc2nnc(COc3ccccc3OC)n2C)cc1	none (no result: HUVEC tox TNFa, VCAM1 TNFa inh, F-actin modifier)
COc1ccc(-c2n[nH]c(C(F)(F)F)c2-c2cc3ccccc3o2)c(O)c1	E-sel TNF inh 43 (no result: F-actin modifier)
CCOc1cc(S(=O)(=O)NCCc2cccc(C)c2)c(OCC)cc1-n1cnnn1	none (no result: E-sel TNF inh)
O=C(Nc1cc2ccccc2oc1=O)c1ccccc1	E-sel TNF inh 72 (no result: HUVEC tox TNFa, VCAM1 TNFa inh, F-actin modifier)
O=C(/C=C/Nc1cccc(C(F)(F)F)c1)c1ccc(Oc2ncccn2)cc1	E-sel TNF inh 64.2
Cc1ccc2cc3c(N)[nH]nc3nc2c1	none (no result: HUVEC tox TNFa, VCAM1 TNFa inh, F-actin modifier)
